Measured values: the supplement of paper PMC8387472
Counter-ions that a name gives are not always drawn. ± gives the standard deviation of the averaged measurements.

These compounds were tested on mESC LDLR-Dup GFP reporter (SpCas9 MH-deletion repair) (assay: fraction of GFP+ cells relative to DMSO control (fold change); higher = more MH-deletion repair to in-frame LDLR (or more editing)). Conditions: 2 µM; 7 days post-transfection.

SMILES	fraction of GFP+ cells
O=P1(NCCCl)OCCCN1CCCl (stereo not given) [Ifosfamide]	1.11 ± 0.34
C[C@H]1CCC/C=C/[C@@H]2C[C@H](O)C[C@H]2[C@H](O)/C=C/C(=O)O1 [Brefeldin A]	0.627 ± 0.22
CCn1cc(C(=O)O)c(=O)c2cc3c(cc21)OCO3 [Oxolinic acid]	0.941 ± 0.23
O=C(O)CCCc1ccc(N(CCCl)CCCl)cc1 [Chloroambucil]	2.44 ± 0.046
CCN1CCN(C(=O)Cc2ccc(Nc3ncc(F)c(Nc4ccc(C(=O)Nc5ccccc5Cl)cc4)n3)cc2)CC1 [Aurora A Inhibitor I]	0.548 ± 0.13
COC[C@H]1OC(=O)c2coc3c2[C@@]1(C)C1=C(C3=O)[C@@H]2CCC(=O)[C@@]2(C)C[C@H]1OC(C)=O [Wortmannin]	0.685 ± 0.098
NC(=O)c1cc(N2CC2)c([N+](=O)[O-])cc1[N+](=O)[O-]	1.43 ± 0.66
COc1ccc2c(c1)[nH]c1c(C)nccc12 [harmine hydrochloride]	1.1 ± 0.11
COc1ccc2c(c1)/C(=C/c1cnc[nH]1)C(=O)N2	1.29 ± 0.051
Cn1c(CCCC(=O)O)nc2cc(N(CCCl)CCCl)ccc21 [Bendamustine HCl]	1.26 ± 0.33
O=P1(N(CCCl)CCCl)NCCCO1 (stereo not given) [Cyclophosphamide Monohydrate]	1.78 ± 0.27
C/C(O)=C(\C#N)C(=O)Nc1cc(Br)ccc1Br	1.04 ± 0.32
Cc1cc(SCc2sc(-c3ccc(C(F)(F)F)c(F)c3)nc2C)ccc1OCC(=O)O	1.72 ± 0.64
CN1CCN(c2ccc([N+](=O)[O-])c3no[n+]([O-])c23)CC1	1.37 ± 0.088
C/C=C(\C)C(=O)N[C@@H](c1ccccc1)[C@@H](O)C(=O)O[C@H]1C[C@@]2(O)[C@@H](OC(=O)c3ccccc3)[C@@H]3[C@]4(OC(C)=O)CO[C@@H]4C[C@H](O)[C@@]3(C)C(=O)[C@H](OC(C)=O)C(=C1C)C2(C)C [Cephalomannine]	1.54 ± 0.41
